Measured values reported in PubChem BioAssay (NCI).
This is part of a sample that, as a whole, favours compounds with a hit. Of some 83,000 tested, about 20% had one in any assay.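 The endpoint reported here, percent growth, reads 100 for growth as untreated, 0 for no net growth and -100 for all cells dead.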 Unmarked numbers belong to inactive results. Active and inactive are the calls of the source. The calls were made as follows: active = growth percent below 10; inactive = the rest.

Assays:
Assay in all cases: NCI-60 one-dose screen, 48 h (100 = growth as untreated, 0 = no growth, -100 = all killed)
HCT-15 colon = conditions: 10 µM unless noted
SNB-75 CNS = conditions: 10 µM
SNB-19 CNS = conditions: 10 µM unless noted
U251 CNS = conditions: 10 µM unless noted
PC-3 prostate = conditions: 10 µM unless noted
SK-MEL-5 melanoma = conditions: 10 µM unless noted
UACC-62 melanoma = conditions: 10 µM unless noted
LOX IMVI melanoma = conditions: 10 µM unless noted
SK-MEL-28 melanoma = conditions: 10 µM unless noted
EKVX NSCLC = conditions: 10 µM unless noted
SN12C renal = conditions: 10 µM unless noted
UO-31 renal = conditions: 10 µM unless noted
TK-10 renal = conditions: 10 µM unless noted
ACHN renal = conditions: 10 µM unless noted
CAKI-1 renal = conditions: 10 µM unless noted
A498 renal = conditions: 10 µM unless noted
CCRF-CEM leukemia = conditions: 10 µM unless noted
MOLT-4 leukemia = conditions: 10 µM unless noted
SK-MEL-2 melanoma = conditions: 10 µM unless noted

| Compound | growth (HCT-15 colon) | growth (SNB-75 CNS) | growth (SNB-19 CNS) | growth (U251 CNS) | growth (PC-3 prostate) | growth (SK-MEL-5 melanoma) | growth (UACC-62 melanoma) | growth (LOX IMVI melanoma) | growth (SK-MEL-28 melanoma) | growth (EKVX NSCLC) | growth (SN12C renal) | growth (UO-31 renal) | growth (TK-10 renal) | growth (ACHN renal) | growth (CAKI-1 renal) | growth (A498 renal) | growth (CCRF-CEM leukemia) | growth (MOLT-4 leukemia) | growth (SK-MEL-2 melanoma) |
| --- | --- | --- | --- | --- | --- | --- | --- | --- | --- | --- | --- | --- | --- | --- | --- | --- | --- | --- | --- |
| COc1ccc(CCNC2=CC(=O)CCC2)cc1OC | 108% | 92.9% | 105% | 107% | 93% | 101% | 109% | 96.3% | 111% | 110% | 102% | 81.2% | 115% | 110% | 102% | 105% | 102% | 76.2% | – |
| CC1CCC(C)N(C)C1 (centres undefined) | 117% | 89.7% | 98.6% | 107% | 87.5% | 107% | 99.7% | 95.9% | 107% | 112% | 92.8% | 84.6% | 102% | 105% | 101% | 76.5% | 93.9% | 92.5% | – |
| NC1=NN(O)C2=CC([N+](=O)[O-])C=CC2=N1 (centres undefined) | 101% | 99.5% | 119% | 109% | 86.5% | 109% | 122% | 83.7% | 117% | 99.5% | 112% | 93.3% | 121% | 105% | 93.8% | 109% | 104% | 111% | – |
| CC(C)(C)OC(=O)NC(CSCc1ccccc1)C(=O)ON1C(=O)CCC1=O (centres undefined) | 103% | 105% | 106% | 105% | 91.3% | 114% | 112% | 104% | 120% | 113% | 107% | 90.8% | 119% | 101% | 112% | 110% | 96.7% | 97% | – |
| COc1cc(Cn2cc3c(c2)-c2oncc2CC3)cc(OC)c1OC | 16.3% | 45.5% | 34.9% | 17.2% | 38.4% | -36% (active) | 41.9% | 9.46% (active) | 59.9% | 40.6% | 30.2% | 27.5% | 53.3% | – | 20.8% | -1.56% (active) | 17.3% | 17.6% | 23.7% |
| COc1ccccc1CNCCCN1C(=O)c2ccc3c4c(ccc(c24)C1=O)C(=O)N(CCCNCCCCNCCCN)C3=O | -32.1% (active) | -79.7% (active) | -31.1% (active) | -51.8% (active) | -1.44% (active) | -99.3% (active) | -52% (active) | 1.41% (active) | -75.7% (active) | -41% (active) | -32.8% (active) | -1.99% (active) | -10.1% (active) | – | 7.3% (active) | -58.1% (active) | -19.1% (active) | -28.4% (active) | -54.6% (active) |
| O=c1cc/c(=N\Nc2ccccc2)c(=O)/c1=N/Nc1ccccc1 | 104% | 106% | 111% | 104% | 63.6% | 87% | 101% | 89% | 103% | 100% | 112% | 97.5% | 170% | 99.7% | – | 93% | 86.7% | 106% | 126% |
| CC1=C(C#N)C(=O)NC(C)C1 (centres undefined) | 101% | 111% | 103% | 105% | 94.9% | 105% | 104% | 90.4% | 101% | 105% | 99.9% | 94.9% | 106% | 102% | 103% | 104% | 102% | 116% | – |
